In all, about 1,400 compounds went through this assay and about 10 (0.7%) were called active. A call without a number means that no potency is given here. Roughly 2% stayed inconclusive and do not appear here. Calls follow the shape of the dose curve; as a rule, active = well fitted inhibition curve with a large enough effect; inconclusive = small, poorly fitted or top-dose-only effect; inactive = flat fitted curve, though single readings scatter. Only a selection was taken, and actives are over-represented in it overall.
Potency is read from the fitted curve at half-maximal effect.

Chain of Luciferin 4-monooxygenase (Photinus pyralis) (P08659 whole entry, looked up): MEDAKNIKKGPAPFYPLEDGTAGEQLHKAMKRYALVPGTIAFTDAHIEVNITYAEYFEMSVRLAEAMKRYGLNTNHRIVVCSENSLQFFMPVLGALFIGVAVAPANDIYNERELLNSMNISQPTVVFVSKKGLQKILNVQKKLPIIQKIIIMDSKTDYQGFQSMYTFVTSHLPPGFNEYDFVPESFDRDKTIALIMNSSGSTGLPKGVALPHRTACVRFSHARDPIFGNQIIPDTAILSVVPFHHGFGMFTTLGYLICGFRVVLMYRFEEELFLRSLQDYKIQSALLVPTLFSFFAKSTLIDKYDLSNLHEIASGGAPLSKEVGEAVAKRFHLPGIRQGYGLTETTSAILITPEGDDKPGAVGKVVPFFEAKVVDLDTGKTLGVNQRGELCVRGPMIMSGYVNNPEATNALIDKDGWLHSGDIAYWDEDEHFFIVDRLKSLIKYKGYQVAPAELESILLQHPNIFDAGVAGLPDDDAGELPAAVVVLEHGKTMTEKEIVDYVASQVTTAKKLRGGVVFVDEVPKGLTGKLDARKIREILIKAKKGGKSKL

In this assay the target is Luciferin 4-monooxygenase (Photinus pyralis) (UniProt P08659). Kind of assay: Natriuretic polypeptide receptor (hNpr1) antagonism - Confirmation firefly luciferase (FLuc) inhibition counterscreen. The note with it: purified FLuc enzyme, luminescence, Km substrate; series mostly up to 57.6 µM. The source says:
Firefly (Photinus pyralis) luciferase (FLuc) is one of the more frequently used transcriptional reporter genes, and it has also been developed as a cellular sensor for cyclic nucleotides. (Fan F & Wood KV, 2007; Fan F et al., 2008) However, a significant number of compounds that populate chemical libraries have been identified as FLuc ligands which can be mistaken for modulators of the intended targeted pathways, receptors or enzymes. (Auld, DS et al. 2008; Thorne, N et al. 2012) Therefore, the FLuc enzyme assay conducted at sensitive Km level substrate conditions is used to counter-screen for potential FLuc ligands. Auld DS, Thorne N, Nguyen DT & Inglese J A specific mechanism for nonspecific activation in reporter-gene assays. ACS Chem Biol. 2008, 3: 463-470. DOI: 10.1021/cb8000793 Fan F, Binkowski BF, Butler BL, Stecha PF, Lewis MK, Wood KV. Novel genetically encoded biosensors using firefly luciferase. ACS Chem Biol. 2008, 3: 346-351. DOI: 10.1021/cb8000414 Fan F and Wood KV. Bioluminescent assays for high-throughput screening. Assay Drug Dev Technol. 2007, 5: 127-136. […] Chemistry & Biology, 2012, 19: 1060-1072. DOI.org/10.1016/j.chembiol.2012.07.015
PROTOCOL TABLE (as described by Inglese J, Shamu CE and Guy RK. 2007) SEQUENCE No. (e.g., 1, 2, 3, etc.); PARAMETER (e.g., Cells, Incubation, Reagent, etc.); VALUE and DESCRIPTION. FLUC KM ENZYME COUNTERSCREEN (Thorne, N.T. et al. 2012) 1. Reagent. Add 3 uL of D-luciferin substrate buffer per well into Greiner 1536-well white/solid bottom high base, medium bind plates. 2. Compounds. Library compounds and PTC124 control added at 23nL per well, transferred by Pin Tool. 3. Incubation. Incubate plates at room temperature for […], protect from light. 4. Reagent. Add 1uL of P. pyralis luciferase (FLuc) per well of Greiner 1536-well plates. 5. Incubation. Incubate plates at room temperature for 10 min., protect from light. 6. Detector. FLuc luminescence measured using CCD-based camera (Viewlux). NOTES (numbers refer to Sequence numbers above) 1. Substrate buffer: 10 uM D-luciferin final concentration in 50 mM Tris-Acetate, pH 7.6, 10 mM Mg-Acetate, 10 uM ATP, 0.01% Tween-20, and 0.05% BSA buffer added at 3uL/well to 13 x Greiner 1536-well white/solid bottom high base, medium bind plates. 2. PTC124 stock solution prepared (10 mM in DMSO; Auld D.S. et al. 2010). Working dilution for dispense = 10 mM stock dilution (57.5 uM final concentration; 16-pt 1:3 titration in duplicate = final concentration range of 57.5 uM - 4 pM). 23nL of library compounds, PTC124 control or DMSO vehicle control transferred to the 13 substrate-containing Greiner white/solid bottom high base, medium bind plates in 11 interplate 1:3 titrations (see Yasgar, A. et al. 2008) with Pintool. 3. Substrate incubated for 30-50 min. at ambient temperature protected from light with metal lid. 4. Enzyme solution: 10 nM P. pyralis luciferase (FLuc) final concentration in 50 mM Tris-Acetate, pH 7.6 added at 1uL to 13 x Greiner 1536-well white/solid bottom high base, medium bind plates. 5. Substrate and enzyme incubated with test library compounds and controls for 10 min. at ambient temperature protected from light with metal lid. 6. Read final Luminescence on the ViewLux. [Exposure = 30 s.; Gain = High; Speed = Slow; and Binning = 2X.] REFERENCES: Auld DS, Lovell S, Thorne N, Lea WA, Maloney DJ, Shen M, Rai G, Battaile KP, Thomas CJ, Simeonov A, Hanzlik RP and Inglese J. Molecular basis for the high-affinity binding and stabilization of firefly luciferase by PTC124. […] Chemistry & Biology, 2012, 19: 1060-1072. doi.org/10.1016/j.chembiol.2012.07.015 Yasgar A, Shinn P, Jadhav A, Auld DS, Michael S, Zheng W, Austin CP, Inglese J and Simeonov A, Compound Management for Quantitative High-Throughput Screening. J. Assoc. Lab. Auto., 2008, 13: 79-89. doi: 10.1016/j.jala.2007.12.004
In general terms: The purpose of a counterscreen is to sort out artefacts and off-target activity.
Take `COc1cccc(-c2noc(CC3CCN(C(=O)c4ccc(F)cc4)CC3)n2)c1`: the Potency entry is “inactive”.

As to `Cc1noc(C)c1-c1cc(-c2ccccc2Oc2ccccc2)cn2cncc12`, the Potency entry was “inactive”.

On to `O=C(c1cccc(F)c1)N1CCOC[C@H](Oc2ccc(C(F)(F)F)cc2)C1`, for which the Potency entry is “inactive”.

In the case of `Cc1cc(CNC(=O)c2ccc(-c3ccccc3Cl)o2)n(C)n1`, the Potency entry is “inactive”.

In the case of `Cc1ccc(OCc2nc(C3CCN(C(=O)CCc4nc5ccc(Cl)cc5[nH]4)CC3)no2)cc1`, the Potency result is “inactive”.

As to `O=C(c1cc(F)ccc1Cl)N1CCN(c2cc(-c3ccc(F)cc3)[nH]n2)CC1`, the Potency result is “inactive”.

For the compound `CN1CCN(C(=O)C(C)(C)Oc2nn(Cc3cccc(Cl)c3)c3ccccc23)CC1`, the Potency entry is “inactive”.

Consider `O=c1[nH]c(C2CCCN(Cc3ccccn3)C2)nn1-c1ccc(Cl)cc1` (stereo not drawn), for which the Potency result is “inactive”.

On to `OC1(Cc2cc(-c3ccccc3)no2)CCN(c2ncncn2)CC1`, for which the Potency result is “inactive”.

`COc1ccc(C(CC(=O)N(C)Cc2cc(C3CC3)n[nH]2)c2ccccc2)cc1` (stereo not drawn): the Potency entry was “inactive”.

As to `COc1ccc(C2Cn3nnc(C(=O)N4CCN(C(=O)c5ccc(C)cc5C)CC4)c3CO2)cc1` (stereo not drawn), the Potency result was “inactive”.

Take `COc1ccc(OCC2(C)COc3ccc(C(=O)Nc4cccnc4)cc3N2)cc1` (stereo not drawn): the Potency result is “inactive”.

For `CC(C)c1noc(-c2cn(C3CCN(C(=O)c4ccc(N(C)C)cc4)C3)nn2)n1` (stereo not drawn), the Potency entry is “inactive”.

`CCc1ccc(C(=O)N2CCN(c3cc(-c4ccc(F)cc4)[nH]n3)CC2)cc1`: the Potency entry was “inactive”.

On to `O=C(c1ccc(F)cc1F)N1CCN(c2cc(-c3ccc(Cl)cc3)[nH]n2)CC1`, for which the Potency entry was “inactive”.

As to `O=[S+]1([O-])NCC2(CCCN(Cc3ccc(C(F)(F)F)cc3)C2)Oc2ncccc21` (stereo not drawn), the Potency result is “inactive”.

Turning to `O=C(N1CCN(c2cc(-c3ccc(Cl)cc3)[nH]n2)CC1)C1(c2ccccc2)CC1`, the Potency entry was “inactive”.

For the compound `O=C1c2cnc(-c3ccc(Cl)cc3)nc2OCCN1Cc1ccccc1`, the Potency was 2500 nM (active).

With `COc1ccccc1Nc1cnc2ccc(N(C)Cc3cccnc3)nn12`, the Potency entry is “inactive”.

On to `O=C(CCC1CCN(C(=O)c2ccccc2F)CC1)Nc1cccc(Cl)c1`, for which the Potency entry is “inactive”.

For `O=C(c1ccccc1)N1CCC(C(=O)N2CCC(Cc3nc(-c4ccc(F)cc4)no3)CC2)CC1`, the Potency result is “inactive”.

As to `O=C(c1ccc2cc[nH]c2c1)N1CCC2(CC1)N=C(c1ccc(Cl)cc1)NO2`, the Potency entry is “inactive”.

In the case of `Cc1cccc(C(=O)N2CCC(Oc3ccc(-c4noc(C(C)C)n4)cc3)C2)c1` (stereo not drawn), the Potency result was “inactive”.

With `Cc1cccc(-c2cccc(CN)c2)c1`, the Potency entry was “inactive”.

Consider `CC1=NS(=O)(=O)N(C)C=C1C(=O)OCc1noc(-c2ccco2)n1`, for which the Potency result is “inactive”.

For the compound `Cc1ccc(C(=O)N2CCN(c3cc(-c4ccc(Cl)cc4)[nH]n3)CC2)c(C)c1`, the Potency entry was “inactive”.

Regarding `N#Cc1cccc(CN2CCC(C3=NC(O)c4cc(F)ccc4N3)CC2)c1` (stereo not drawn), the Potency entry is “inactive”.

For `COc1ccc(-c2noc(CC3CCN(C(=O)CC4CCCCC4)CC3)n2)cc1`, the Potency entry was “inactive”.

In the case of `Cc1cccc(C(=O)N2CCC3(CC2)CC(N(Cc2ccc(F)cc2)C2CC2)CCO3)c1` (stereo not drawn), the Potency result is “inactive”.

`COc1ccc(CCNC(=O)c2noc(-c3ccc(C)cc3)n2)cc1OC`: the Potency entry is “inactive”.

As to `Cc1noc(C)c1-c1cnc2[nH]cc(CC(=O)N3CCOCC3)c2c1`, the Potency entry was “inactive”.

Take `Cc1c[nH]c(CN2CCCC(CCc3ccc(F)cc3F)C2)c(C)c1=O` (stereo not drawn): the Potency entry was “inactive”.

Consider `COc1ccc(S(=O)(=O)N2CCc3c(C(=O)NCCc4ccccn4)cccc32)cc1`, for which the Potency entry is “inactive”.

Regarding `COc1cccc(CNC(=O)Cn2c(N(C)Cc3ccccc3)nc(C)cc2=O)c1OC`, the Potency result was “inactive”.

For the compound `CC1=NS(=O)(=O)N(C)C=C1C(=O)OCc1nc(-c2ccc(C)cc2)no1`, the Potency result is “inactive”.

In the case of `Fc1ccc(CNC[C@H]2Cn3c(-c4ccc5c(c4)OCCO5)cnc3CO2)cc1`, the Potency result was “inactive”.

With `CC(C)c1nncn1C1CCN(S(=O)(=O)c2cccc(Br)c2)CC1`, the Potency result is “inactive”.

In the case of `COc1ccc(C2Cn3nnc(C(=O)N4CCN(C(=O)c5cccc(Cl)c5)CC4)c3CO2)cc1` (stereo not drawn), the Potency entry is “inactive”.

For `Cc1nn2c(c1-c1ccnn1C(C)C)N(CC1CCOCC1)CCC2`, the Potency entry was “inactive”.

In the case of `Cc1cc(N2CCCC(Cn3cc(Cc4ccccc4)nn3)C2)nc(N)n1` (stereo not drawn), the Potency entry is “inactive”.

Turning to `CC1(CCCCc2ccccc2)COc2ccc(C(=O)N3CC[S+](=O)([O-])CC3)cc2N1` (stereo not drawn), the Potency result is “inactive”.

Take `O=C(c1ccccc1)N1CCNc2cnc(Nc3cccc(C(F)(F)F)c3)nc2C1`: the Potency entry was “inactive”.

On to `COc1ccc(-c2noc(CC3CCN(C(=O)Cc4ccccc4)CC3)n2)cc1`, for which the Potency entry is “inactive”.

Take `O=C1Nc2ccccc2CN(Cc2ccccc2)C12CCNCC2`: the Potency entry was “inactive”.

In the case of `O=C(NCC1CC1)c1nc2c(o1)CCN(Cc1cccc(F)c1F)CC2`, the Potency result was “inactive”.

`COC(=O)C1=C(C)N=C2SC=C(CC(=O)NCCC(C)C)N2C1c1ccccc1Cl` (stereo not drawn): the Potency result is “inactive”.

Turning to `Cc1ccc2nc(C3CCCN(Cc4ccc(C#N)cc4)C3)[nH]c(=O)c2c1` (stereo not drawn), the Potency result is “inactive”.

Turning to `Cc1cccc(CN2CCc3nc(C(=O)Nc4ccc(Cl)cc4)oc3CC2)c1`, the Potency result is “inactive”.

For `O=C(NCc1nnc2cc(-c3nc(C4CC4)no3)ccn12)c1ccc(F)cc1Cl`, the Potency entry is “inactive”.

As to `Cc1nc(-c2ccncc2)ncc1C(C)Nc1ncnc(C)c1C` (stereo not drawn), the Potency entry is “inactive”.

In the case of `CCN(CCCNC(=O)c1nnn2cc(-c3ccccc3)[nH]c(=O)c12)c1ccccc1`, the Potency entry was “inactive”.

Consider `COc1cccc(C2C(C(=O)Nc3ccccc3)=C(C)N=C3SC=C(CC(=O)NCC(C)C)N32)c1` (stereo not drawn), for which the Potency entry is “inactive”.

`O=C(c1ccccn1)N1CC(Oc2ccc(-c3noc(C4CC4)n3)cc2)C1`: the Potency result was “inactive”.

`CN(C)CCNC(=O)C(C)(C)Oc1nn(Cc2cccc(Cl)c2)c2ccccc12`: the Potency result was “inactive”.

In the case of `Cc1ccc2c(c1)nc1n2[C@@H](CNS(=O)(=O)c2ccccc2)COC1`, the Potency result was “inactive”.

Take `COc1ccc(C(=O)N2CCC(n3cc(-c4nc(C(C)C)no4)nn3)CC2)cc1F`: the Potency entry is “inactive”.

Regarding `COc1cccc(NC(=O)Cn2c(N(C)Cc3ccccc3)nc(C)cc2=O)c1`, the Potency result is “inactive”.

Take `O=C1NCN(Cc2ccc(Cl)cc2)C12CCN(Cc1ccccc1)CC2`: the Potency entry was “inactive”.

Turning to `Cc1nn2c(c1-c1ccccc1-c1ccccc1)N(CC1CC1)CCC2`, the Potency entry was “inactive”.

Turning to `CN(Cc1csc(-c2ccccc2)n1)c1cc(C2CC(O)C2)nc(N)n1` (stereo not drawn), the Potency result is “inactive”.

Turning to `CC(=O)N1CCC(NC[C@H]2O[C@H](Cc3cc(-c4cccc(O)c4)on3)CC[C@@H]2O)CC1`, the Potency result is “inactive”.

As to `COc1ccc(-c2noc(CC3CCN(C(=O)Cc4ccc(OC)c(OC)c4)CC3)n2)cc1`, the Potency result was “inactive”.

In the case of `COc1ccc(-c2noc(CC3CCN(C(=O)Cc4ccc(C)cc4)CC3)n2)cc1`, the Potency entry is “inactive”.

Take `COc1ccc(CC(=O)N2CCC(Cc3nc(-c4ccccc4)no3)CC2)cc1OC`: the Potency entry was “inactive”.

Regarding `C1CCC(COCCc2noc(C3CNC3)n2)C1`, the Potency entry is “inactive”.

As to `O=C(c1ccc(F)cc1Cl)N1CCC(n2cc(-c3nc(-c4ccccc4)no3)nn2)C1` (stereo not drawn), the Potency result is “inactive”.

For `COC(=O)c1cccc(NC(=O)CCNc2c(C)nc3cnccn23)c1`, the Potency entry is “inactive”.

Take `COc1ccc(CN2C(=O)CO[C@H]3CN(Cc4ccc5c(c4)OCO5)C[C@H]32)cc1`: the Potency result is “inactive”.

Consider `Cc1ccc(C)c(C(=O)N2CCC3(CC2)N=C(c2ccc(Cl)cc2)NO3)c1`, for which the Potency entry is “inactive”.

Consider `CC(C)c1cc(C(=O)N2CCC(n3cc(-c4ccccn4)nn3)CC2)n(C)n1`, for which the Potency entry is “inactive”.

With `CC1(C(=O)NCc2ccc3c(c2)OCO3)CCc2cnc(NCc3ccccc3)nc21` (stereo not drawn), the Potency result was “inactive”.

Consider `COc1cccc(C2Cn3nnc(-c4nc(-c5ccccc5)no4)c3CO2)c1` (stereo not drawn), for which the Potency entry was “inactive”.

`c1ccc(CO[C@@H]2CO[C@H]3[C@@H]2OC[C@@H]3n2nnnc2SCc2ccco2)cc1`: the Potency result was “inactive”.
